Assay results reported in PubChem BioAssay (NCATS).
Calls of active or inactive are those of the source. Entries that show only a call come without a potency. Calls follow the shape of the dose curve; as a rule, active = well fitted curve in the direction sought with a large enough effect; inconclusive = small, poorly fitted or top-dose-only effect, or another doubt; inactive = no such curve, though single readings can be large or run the other way.

Molecular target: T1, Hexokinase-4 (Homo sapiens) + Glucokinase regulatory protein (Homo sapiens) (UniProt P35557+Q14397)
Test: qHTS assay for inhibitors of recombinant human GCK-GKRP interaction: Diaphorase-coupled assay (AID 743205)
Details: G6PDH/diaphorase resorufin fluorescence; series mostly up to 57.5 µM
In short: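 Inhibitors of the GCK–GKRP complex relieve GKRP suppression of GCK, detected through a G6PDH–diaphorase cascade reducing resazurin. Human GST-GCK and FLAG-GKRP are used at 10 nM with 5 mM glucose and 0.4 mM ATP.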

T1 sequence (P35557 whole entry, looked up): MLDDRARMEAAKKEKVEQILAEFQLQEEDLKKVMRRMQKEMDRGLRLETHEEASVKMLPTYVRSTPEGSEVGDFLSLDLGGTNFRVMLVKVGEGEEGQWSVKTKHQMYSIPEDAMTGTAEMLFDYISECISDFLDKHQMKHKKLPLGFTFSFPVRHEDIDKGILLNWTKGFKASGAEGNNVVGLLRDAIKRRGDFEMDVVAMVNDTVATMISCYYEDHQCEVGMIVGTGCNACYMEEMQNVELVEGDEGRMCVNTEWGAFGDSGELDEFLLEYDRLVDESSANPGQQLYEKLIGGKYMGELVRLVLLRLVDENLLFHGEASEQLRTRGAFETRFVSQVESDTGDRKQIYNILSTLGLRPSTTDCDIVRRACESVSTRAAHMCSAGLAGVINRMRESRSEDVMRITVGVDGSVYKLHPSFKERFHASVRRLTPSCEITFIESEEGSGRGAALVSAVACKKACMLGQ
T1 sequence (Q14397 whole entry, looked up): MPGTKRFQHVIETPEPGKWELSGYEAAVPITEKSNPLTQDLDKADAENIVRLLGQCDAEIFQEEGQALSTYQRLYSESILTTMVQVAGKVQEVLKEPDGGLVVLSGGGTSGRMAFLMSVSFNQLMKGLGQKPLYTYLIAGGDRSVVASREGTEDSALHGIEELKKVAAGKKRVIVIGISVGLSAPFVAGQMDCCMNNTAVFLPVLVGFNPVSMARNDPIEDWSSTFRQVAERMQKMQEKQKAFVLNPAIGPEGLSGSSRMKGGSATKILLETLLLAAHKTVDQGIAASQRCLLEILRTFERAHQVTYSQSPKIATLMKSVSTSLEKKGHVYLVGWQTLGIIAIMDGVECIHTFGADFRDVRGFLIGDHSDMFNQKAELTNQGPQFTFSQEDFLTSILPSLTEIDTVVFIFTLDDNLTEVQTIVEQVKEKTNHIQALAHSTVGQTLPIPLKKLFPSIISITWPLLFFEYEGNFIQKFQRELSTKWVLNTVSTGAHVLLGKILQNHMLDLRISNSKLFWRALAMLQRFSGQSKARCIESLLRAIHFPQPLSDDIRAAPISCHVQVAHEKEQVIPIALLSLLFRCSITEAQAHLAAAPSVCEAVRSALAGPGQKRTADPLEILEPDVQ

| SMILES | Potency |
| --- | --- |
| CN1CC[C@@]2(C)c3cc(OC(=O)Nc4ccccc4)ccc3N(C)[C@@H]12 | inactive |
| COc1ccc(OC)c(C(O)C(C)N)c1 (stereo not given) | inactive |
| N[C@@H](CCl)C(=O)O | inactive |
| COc1cc(CC(C)N)c(OC)cc1I (stereo not given) | inactive |
| CCN1C[C@@]2(COC)C3[C@@H](OC)C4[C@@H]1C3([C@@H]1C[C@]3(O)[C@H](OC(=O)c5ccccc5)[C@@H]1[C@]4(OC(C)=O)[C@@H](O)[C@@H]3OC)[C@H](OC)C[C@H]2O | inactive |
| CN(C(=O)Cc1ccc(Cl)c(Cl)c1)C(CN1CCCC1)c1cccc(OCC(=O)O)c1 (stereo not given) | inactive |
| Cc1cc([C@@H]2CCCN2C)on1 | inactive |
| C[C@H](Cc1ccc2c(c1)OC(C(=O)O)(C(=O)O)O2)NC[C@H](O)c1cccc(Cl)c1 | inactive |
| N=C(N)c1ccc(CS(=O)(=O)F)cc1 | inactive |
| CC12NC(Cc3ccccc31)c1ccccc12 (stereo not given) | inactive |
| CN1CCC(c2c[nH]c3ccc(O)cc23)CC1 | inactive |
| COC(=O)N1CCN(C(=O)Cc2ccc(Cl)c(Cl)c2)C(CN2CCCC2)C1 (stereo not given) | inactive |
| Ic1ccccc1CNC1C2CCN(CC2)C1C(c1ccccc1)c1ccccc1 (stereo not given) | inactive |
| CN1CCc2cc(O)cc3c2[C@H]1Cc1ccc(O)c(O)c1-3 | inactive |
| O=[N+]([O-])c1cc(O)c(O)c([N+](=O)[O-])c1 | inactive |
| C#CCN[C@H](C)Cc1ccccc1 | inactive |
| NC(CCCCCP(=O)(O)O)C(=O)O (stereo not given) | inactive |
| NC(C(=O)O)c1cc(=O)[nH]o1 (stereo not given) | inactive |
| CC(C)(C)c1o[nH]c(=O)c1CC(N)C(=O)O (stereo not given) | inactive |
| C/C(O)=C(\C#N)C(=O)Nc1cc(Br)ccc1Br | inactive |

| SMILES | Potency |
| --- | --- |
| CC(=O)c1c(O)c(C)c(O)c(Cc2c(O)c3c(c(C(=O)/C=C/c4ccccc4)c2O)OC(C)(C)C=C3)c1O | inactive |
| CP(=O)(O)C1=CCNCC1 | inactive |
| NC(N)=NOCC[C@H](N)C(=O)O | inactive |
| Cc1c2ccncc2c(C)c2c1[nH]c1ccccc12 | inactive |
| NC(Cc1cc(O)c(O)cc1O)C(=O)O (stereo not given) | inactive |
| Cc1o[nH]c(=O)c1CC(N)C(=O)O (stereo not given) | inactive |
| Clc1ccc(N2CC3CCC(C2)N3)nn1 | inactive |
| COc1ccc2[nH]c3c(c2c1)CCNC3 | inactive |
| NC(Cc1ccc(N(CCCl)CCCl)cc1)C(=O)O (stereo not given) | inactive |
| N[C@@H](Cn1oc(=O)[nH]c1=O)C(=O)O | inactive |
| CCCn1c(=O)c2[nH]c(C3CCCC3)nc2n(CCCOC(=O)c2ccc(S(=O)(=O)F)cc2)c1=O | inactive |
| C[Se]C[C@H](N)C(=O)O | inactive |
| CN1CCc2cccc(Cl)c2CC1 | inactive |
| NC(=O)c1cc(N2CC2)c([N+](=O)[O-])cc1[N+](=O)[O-] | inactive |
| CN(N=O)c1cc(O)ccc1O | inactive |
| C=CCN1C[C@@H](C)N([C@H](c2ccc(C(=O)N(CC)CC)cc2)c2cccc(OC)c2)C[C@@H]1C | inactive |
| Oc1ccc2c3c1O[C@H]1c4oc5ccccc5c4C[C@@]4(O)C(C2)N(CC2CC2)CCC314 (stereo not given in full) | inactive |
| C[C@@H]1[C@@H]2Cc3ccc(O)cc3[C@@]1(C)CCN2CC1CC1 | inactive |
| C[N+](C)(C)CCOC(=O)CBr | inactive |
| CCCN(CCC)CCc1c[nH]c2ccc(C(N)=O)cc12 | inactive |

Molecular target: T1, Hexokinase-4 (Homo sapiens) + Glucokinase regulatory protein (Homo sapiens)
Test: qHTS assay for inhibitors of recombinant human GCK-GKRP interaction: ADP-Glo assay (AID 743206)
Details: ADP-Glo luminescence, 60 min, 0% = vehicle-only wells with enzyme present; series mostly up to 76.9 µM
In short: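 Pin-transferred compounds meet a 15 nM GST-GCK/15 nM FLAG-GKRP/2 uM S6P mix (dispense concentrations). ATP is then added to 0.4 mM final with 5 mM glucose, and the reaction runs 60 min at room temperature. ADP is quantified luminescently.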

| SMILES | outcome |
| --- | --- |
| N[C@@H](CCl)C(=O)O | inactive |
| CN(C(=O)Cc1ccc(Cl)c(Cl)c1)C(CN1CCCC1)c1cccc(OCC(=O)O)c1 (stereo not given) | inactive |
| C[C@H](Cc1ccc2c(c1)OC(C(=O)O)(C(=O)O)O2)NC[C@H](O)c1cccc(Cl)c1 | inactive |
| N=C(N)c1ccc(CS(=O)(=O)F)cc1 | inactive |
| COC(=O)N1CCN(C(=O)Cc2ccc(Cl)c(Cl)c2)C(CN2CCCC2)C1 (stereo not given) | inactive |
| Ic1ccccc1CNC1C2CCN(CC2)C1C(c1ccccc1)c1ccccc1 (stereo not given) | inactive |
| C#CCN[C@H](C)Cc1ccccc1 | inactive |
| NC(CCCCCP(=O)(O)O)C(=O)O (stereo not given) | inactive |
| CC(C)(C)c1o[nH]c(=O)c1CC(N)C(=O)O (stereo not given) | inactive |
| C/C(O)=C(\C#N)C(=O)Nc1cc(Br)ccc1Br | inactive |
| CC(=O)c1c(O)c(C)c(O)c(Cc2c(O)c3c(c(C(=O)/C=C/c4ccccc4)c2O)OC(C)(C)C=C3)c1O | inactive |
| CP(=O)(O)C1=CCNCC1 | inactive |
| Cc1c2ccncc2c(C)c2c1[nH]c1ccccc12 | inactive |
| NC(Cc1cc(O)c(O)cc1O)C(=O)O (stereo not given) | inactive |
| Clc1ccc(N2CC3CCC(C2)N3)nn1 | inactive |
| COc1ccc2[nH]c3c(c2c1)CCNC3 | inactive |
| NC(Cc1ccc(N(CCCl)CCCl)cc1)C(=O)O (stereo not given) | inactive |
| N[C@@H](Cn1oc(=O)[nH]c1=O)C(=O)O | inactive |
| CN1CCc2cccc(Cl)c2CC1 | inactive |
| NC(=O)c1cc(N2CC2)c([N+](=O)[O-])cc1[N+](=O)[O-] | inactive |
| C[C@@H]1[C@@H]2Cc3ccc(O)cc3[C@@]1(C)CCN2CC1CC1 | inactive |

Molecular target: T1, Hexokinase-4 (Homo sapiens) + Glucokinase regulatory protein (Homo sapiens)
Test: qHTS assay for inhibitors of recombinant human GCK-GKRP interaction: HTRF assay (AID 743207)
Details: recombinant GCK-GKRP HTRF binding, 60 min; series mostly up to 57.5 µM
In short: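 Steps: dispense GCK–GKRP complex (5 nM each, GST- and FLAG-tagged) with 2 uM S6P; pin in compounds; add XL665/Eu-cryptate-labelled antibodies; incubate 60 min at room temperature; read time-resolved FRET at 665 and 615 nm.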

| SMILES | outcome |
| --- | --- |
| CN1CC[C@@]2(C)c3cc(OC(=O)Nc4ccccc4)ccc3N(C)[C@@H]12 | inactive |
| COc1ccc(OC)c(C(O)C(C)N)c1 (stereo not given) | inactive |
| N[C@@H](CCl)C(=O)O | inactive |
| COc1cc(CC(C)N)c(OC)cc1I (stereo not given) | inactive |
| CCN1C[C@@]2(COC)C3[C@@H](OC)C4[C@@H]1C3([C@@H]1C[C@]3(O)[C@H](OC(=O)c5ccccc5)[C@@H]1[C@]4(OC(C)=O)[C@@H](O)[C@@H]3OC)[C@H](OC)C[C@H]2O | inactive |
| CN(C(=O)Cc1ccc(Cl)c(Cl)c1)C(CN1CCCC1)c1cccc(OCC(=O)O)c1 (stereo not given) | inactive |
| Cc1cc([C@@H]2CCCN2C)on1 | inactive |
| C[C@H](Cc1ccc2c(c1)OC(C(=O)O)(C(=O)O)O2)NC[C@H](O)c1cccc(Cl)c1 | inactive |
| N=C(N)c1ccc(CS(=O)(=O)F)cc1 | inactive |
| CC12NC(Cc3ccccc31)c1ccccc12 (stereo not given) | inactive |
| CN1CCC(c2c[nH]c3ccc(O)cc23)CC1 | inactive |
| COC(=O)N1CCN(C(=O)Cc2ccc(Cl)c(Cl)c2)C(CN2CCCC2)C1 (stereo not given) | inactive |
| Ic1ccccc1CNC1C2CCN(CC2)C1C(c1ccccc1)c1ccccc1 (stereo not given) | inactive |
| CN1CCc2cc(O)cc3c2[C@H]1Cc1ccc(O)c(O)c1-3 | inactive |
| O=[N+]([O-])c1cc(O)c(O)c([N+](=O)[O-])c1 | inactive |
| C#CCN[C@H](C)Cc1ccccc1 | inactive |
| NC(CCCCCP(=O)(O)O)C(=O)O (stereo not given) | inactive |
| NC(C(=O)O)c1cc(=O)[nH]o1 (stereo not given) | inactive |
| CC(C)(C)c1o[nH]c(=O)c1CC(N)C(=O)O (stereo not given) | inactive |
| C/C(O)=C(\C#N)C(=O)Nc1cc(Br)ccc1Br | inactive |

| SMILES | outcome |
| --- | --- |
| CC(=O)c1c(O)c(C)c(O)c(Cc2c(O)c3c(c(C(=O)/C=C/c4ccccc4)c2O)OC(C)(C)C=C3)c1O | inactive |
| CP(=O)(O)C1=CCNCC1 | inactive |
| NC(N)=NOCC[C@H](N)C(=O)O | inactive |
| Cc1c2ccncc2c(C)c2c1[nH]c1ccccc12 | inactive |
| Cc1o[nH]c(=O)c1CC(N)C(=O)O (stereo not given) | inactive |
| Clc1ccc(N2CC3CCC(C2)N3)nn1 | inactive |
| COc1ccc2[nH]c3c(c2c1)CCNC3 | inactive |
| NC(Cc1ccc(N(CCCl)CCCl)cc1)C(=O)O (stereo not given) | inactive |
| N[C@@H](Cn1oc(=O)[nH]c1=O)C(=O)O | inactive |
| CCCn1c(=O)c2[nH]c(C3CCCC3)nc2n(CCCOC(=O)c2ccc(S(=O)(=O)F)cc2)c1=O | inactive |
| C[Se]C[C@H](N)C(=O)O | inactive |
| CN1CCc2cccc(Cl)c2CC1 | inactive |
| NC(=O)c1cc(N2CC2)c([N+](=O)[O-])cc1[N+](=O)[O-] | inactive |
| CN(N=O)c1cc(O)ccc1O | inactive |
| C=CCN1C[C@@H](C)N([C@H](c2ccc(C(=O)N(CC)CC)cc2)c2cccc(OC)c2)C[C@@H]1C | inactive |
| Oc1ccc2c3c1O[C@H]1c4oc5ccccc5c4C[C@@]4(O)C(C2)N(CC2CC2)CCC314 (stereo not given in full) | inactive |
| C[C@@H]1[C@@H]2Cc3ccc(O)cc3[C@@]1(C)CCN2CC1CC1 | inactive |
| C[N+](C)(C)CCOC(=O)CBr | inactive |
| CCCN(CCC)CCc1c[nH]c2ccc(C(N)=O)cc12 | inactive |
